Test results reported in PMC6925144, “A prospective compound screening contest identified broader inhibitors for Sirtuin 1” (Scientific Reports, 2019).
Whole data set: some 3,200 compounds, median “TSA(with NAD+) / Primary screening (TSA) / delta Tm (K)” near -0.04, cut for the highest 2% near 0.37. Only a selection was taken, and the highest values are over-represented in it overall.

molecular target: NAD-dependent deacetylase Sirtuin 1 (human, UniProt Q96EB6); assay: primary screen, delta tm; set-up: single well (n = 1, as 'the same TSA'); settings: 10 µM
Sequence (Q96EB6 2-747 limits assumed): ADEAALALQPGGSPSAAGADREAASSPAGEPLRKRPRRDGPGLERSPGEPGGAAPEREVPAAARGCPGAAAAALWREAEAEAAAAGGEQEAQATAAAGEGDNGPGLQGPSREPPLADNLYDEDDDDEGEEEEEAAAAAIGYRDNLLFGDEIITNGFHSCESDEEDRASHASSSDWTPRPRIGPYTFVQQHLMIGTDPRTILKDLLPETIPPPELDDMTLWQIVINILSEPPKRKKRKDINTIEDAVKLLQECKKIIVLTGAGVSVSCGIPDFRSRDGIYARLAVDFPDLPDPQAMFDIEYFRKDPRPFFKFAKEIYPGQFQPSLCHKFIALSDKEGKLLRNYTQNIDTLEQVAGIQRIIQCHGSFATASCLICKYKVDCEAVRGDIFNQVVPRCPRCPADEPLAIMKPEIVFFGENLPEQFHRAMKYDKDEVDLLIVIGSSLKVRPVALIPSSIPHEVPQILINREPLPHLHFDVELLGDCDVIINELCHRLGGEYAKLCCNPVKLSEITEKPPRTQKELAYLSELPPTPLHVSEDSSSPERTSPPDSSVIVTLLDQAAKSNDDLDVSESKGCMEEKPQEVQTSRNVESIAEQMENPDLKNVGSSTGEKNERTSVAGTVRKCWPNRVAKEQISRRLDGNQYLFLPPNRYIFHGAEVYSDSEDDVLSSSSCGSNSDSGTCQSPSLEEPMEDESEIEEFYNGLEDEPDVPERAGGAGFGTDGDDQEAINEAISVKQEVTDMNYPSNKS
Description: A total of 3,192 compounds extracted from the proposed lists were first screened by thermal shift assay (TSA), which determined a melting temperature shift (ΔTm) of Sirtuin 1 upon the addition of a test compound at a concentration of 10 µM (n = 1) with primary hit criteria of ΔTm > 0.45 K or ΔTm < −1.5 K. Primary hits (48 compounds) were retested in the same assay at three concentrations (5, 10, 20 µM, n = 4) for hit confirmation and for dose-dependency check. Secondary hits (41 compounds) were checked their selectivity for Sirtuin 1 based on counterscreening on unrelated protein targets (bovine carbonic anhydrase (CA) and recombinant SH2 domain of hABL1 kinase (ABL1)) at three different concentrations (5, 10, 20 µM, n = 4), which yielded 38 hit compounds, hereafter referred to as TSA hits. The TSA screening above was conducted in the absence of NAD+. As noted, the structure of Sirtuin 1 is different in the presence of NAD+ and substrate. The chemical profile of TSA hits found from the different conditions could be different. […] As a result, 39 TSA hits were found.

SMILES | TSA(with NAD+) / Primary screening (TSA) / delta Tm (K)
O=C(Nc1ccc(N2CCN(Cc3ccccc3)CC2)cc1)c1cccc2cccnc12 | 0.01 K
CNc1cc(C)nc2c(-c3ccccc3)c(C(F)(F)F)nn12 | -0.12 K
CC1CCC(C(N)=O)CN1c1ncnc2ccsc12 (stereo not shown) | 0.05 K
CCOc1cc(/C=N/NC(=O)c2cc3c(s2)CCCC3)ccc1OCC(=O)Nc1cccc(C(F)(F)F)c1 | 1.05 K
Cc1ccc(N(C)S(=O)(=O)c2cccc(C(=O)Nc3nc4ccccc4[nH]3)c2)cc1 | -0.06 K
COc1ccccc1NC(=O)c1ccc(NC(=O)COC(=O)C23CC4CC(CC(C4)C2)C3)cc1 | 0.39 K
Cc1nc(COc2ccc(C(=O)Nc3ccc(S(=O)(=O)Nc4cccc(F)c4)cc3)cc2)cs1 | -0.14 K
CCCn1c(NC(=O)c2ccc3c(c2)CCC(=O)N3)nc2ccccc21 | 0.15 K
O=C(Nc1cccc(C(F)(F)F)c1)c1cccc(NC(=O)c2cc3c(cc2[N+](=O)[O-])OCCO3)c1 | 0.38 K
CC(OC(=O)c1cccc(S(=O)(=O)NCc2ccccc2)c1)C(=O)NC12CC3CC(CC(C3)C1)C2 (stereo not shown) | 0.16 K
O=C(COC(=O)c1cc(-c2ccc(Cl)cc2)nc2ccccc12)NNC(=O)c1cccs1 | 0.16 K
CC(N)c1nnn[nH]1 (stereo not shown) | -0.05 K
Cn1c(-c2ccccc2)c(C=O)c2ccccc21 | -0.32 K
Cc1ccc(NC(=O)COC(=O)c2ccc(-n3nnc4ccccc43)c([N+](=O)[O-])c2)cc1C | 0.35 K
O=C(O)c1ccc2[nH]c(C(F)(F)F)nc2c1 | -0.14 K
O=c1c2ccccc2ncn1CC(O)c1cccc(F)c1 (stereo not shown) | -0.19 K
COc1ccc(N(C)S(=O)(=O)c2cccc(C(=O)Nc3ccc4c(C)cc(=O)oc4c3)c2)cc1 | -0.09 K
CC1CCc2[nH]c3ccc(C(=O)Nc4cccc(S(=O)(=O)N(C)c5ccccc5)c4)cc3c2C1 (stereo not shown) | 0.39 K
NCCC[C@@H](N)C(=O)O | -0.08 K
O=C(Nc1cccc(S(=O)(=O)N2CCOCC2)c1)c1cccc(S(=O)(=O)N2CCc3ccccc32)c1 | 0.41 K
O=C1NC(=S)NC(=O)C1=Cc1cn(-c2ccccc2)nc1-c1cc2ccccc2o1 | 0.56 K
CCCCCCCCNC(=O)/C(C#N)=C/c1c[nH]c2ccccc12 | 0.43 K

SMILES | TSA(with NAD+) / Primary screening (TSA) / delta Tm (K)
Cc1ccc(C23CC4CC(CC(C(=O)OCC(=O)Nc5ccc(S(N)(=O)=O)cc5)(C4)C2)C3)cc1 | 0.29 K
NC(=O)NCCCCC(=O)Nc1cccc(C(F)(F)F)c1 | 0.08 K
O=C1/C(=C/c2ccccc2)Oc2cc(O)ccc21 | -0.06 K
O=C(CCc1nc2ccccc2c(=O)[nH]1)Nc1ccc(N2CCN(Cc3ccccc3)CC2)cc1 | 0.03 K
NC(=O)C1CCN(c2nc(CSc3ccccc3)nc3sc4c(c23)CCCC4)CC1 | 2.22 K
O=C1NC(=O)c2ccccc2/C1=C\NNC(=O)C12CC3CC(CC(C3)C1)C2 | 0.48 K
COc1ccnc(C(=O)NCC(C)(C)N2CCC(N(C)C)CC2)c1 | -0.14 K
O=C(Nc1ccccc1Cc1ccccc1)c1ccc(CN2C(=O)CNC2=O)cc1 | 0.05 K
CN(c1ccccc1)S(=O)(=O)c1cccc(NC(=O)c2cccc(C#N)c2)c1 | 0.08 K
Cc1sc2nc(CN3CCCC3)nc(N3CCC(C(N)=O)CC3)c2c1C | 0.12 K
CC(C)Cn1c(SCC(=O)Nc2sc3c(c2C(N)=O)CCC3)nnc1N1CCOCC1 | -0.18 K
O=C1NC(=S)N/C1=C\c1ccccc1OCc1ccc(C(=O)O)cc1 | 0.23 K
CC(=O)c1ccc(NC(=O)C(C)OC(=O)c2cccc(S(=O)(=O)NC(C)C34CC5CC(CC(C5)C3)C4)c2)cc1 (stereo not shown) | 0.19 K
Cc1ccc(C(=O)Nc2ccc(NC(=O)NCC3CCCO3)cc2)cn1 (stereo not shown) | 0.55 K
COc1ccc(-c2csc3nc(C)nc(N4CCN(C5CCS(=O)(=O)C5)CC4)c23)cc1OC (stereo not shown) | -0.09 K
Cc1ccc(N(C)S(=O)(=O)c2cccc(C(=O)Nc3ccccc3C(F)(F)F)c2)cc1 | -0.09 K
Cc1ncc(CN2CCC(Nc3ccc4nnnn4n3)C(C)C2)s1 (stereo not shown) | 0.09 K
O=C1NC(=S)NC(=O)C1=Cc1cc2ccccc2[nH]c1=O | -0.09 K
O=C(O)c1nc(Nc2ccc(Cl)cc2)c2ccccc2n1 | -0.11 K
Cn1cc(C(=O)O)c(-c2cccnc2)n1 | 0.06 K
O=C(Nc1cccc(S(=O)(=O)N2CCOCC2)c1)C(c1ccccc1)c1ccccc1 | 0.16 K
O=C(NCC1CCCO1)Nc1ccc(NC(=O)c2ccccn2)cc1 (stereo not shown) | 0.06 K

SMILES | TSA(with NAD+) / Primary screening (TSA) / delta Tm (K)
COc1ccc(-c2cc(NC(=O)Cc3n[nH]c(=O)c4ccccc34)ccc2OC(F)F)cc1 | 0.07 K
CSc1cccc(NC(=O)c2cccc(S(=O)(=O)N(C)c3ccc(C)cc3)c2)c1 | 0.19 K
COc1ccc(CNCc2c[nH]nc2-c2ccc(C)cc2)cc1OC | -0.13 K
Cc1ccc(S(=O)(=O)N2CCCCC2)cc1NC(=O)COC(=O)c1ccccc1SCC(=O)N1CCCC1 | -0.01 K
CC(O)CCCN (stereo not shown) | -0.11 K
CC(NC(=O)COC(=O)c1cccc(S(=O)(=O)NCc2ccccc2)c1)C12CC3CC(CC(C3)C1)C2 (stereo not shown) | 0.05 K
O=C(NN/C=C1/C(=O)N(c2cccc(C(F)(F)F)c2)C(=O)c2ccccc21)c1cccc(S(=O)(=O)Nc2ccccc2Cl)c1 | 0.99 K
O=C1NC(=O)C(=Cc2cn(-c3ccccc3)nc2-c2cc3ccccc3o2)C(=O)N1 | -0.11 K
O=C1CCCCC(C(=O)Nc2ccc(-c3nc4ccccc4[nH]3)cc2)N1 (stereo not shown) | 0.16 K
NC(=O)c1cc(C2CCCN(c3nccc(-n4cccn4)n3)C2)n[nH]1 (stereo not shown) | 0.05 K
COc1ccc(N(C)S(=O)(=O)c2cccc(C(=O)Nc3ccc(-n4cnnn4)cc3)c2)cc1 | 0.76 K
CN(c1ccccc1)S(=O)(=O)c1cccc(NC(=O)CCc2c[nH]c3ccccc23)c1 | 0.32 K
O=C(C1=C(O)C(=O)N(CCCN2CCOCC2)C1c1cccc([N+](=O)[O-])c1)c1ccc(F)cc1 (stereo not shown) | 0.06 K
c1ccc(CN2CCCCCC2)c(CNc2ccc3nnnn3n2)c1 | -0.04 K
CCOc1ccc(NC(=O)CN(C)Cc2ccc(C(=O)Nc3ccccc3)cc2)cc1OCC | -0.02 K
COc1ccc(N(C)S(=O)(=O)c2cccc(C(=O)Nc3ccc(C)cc3)c2)cc1 | 0.11 K
O=C(Nc1cccc(S(=O)(=O)N2CCOCC2)c1)c1cn(-c2ccccc2)nc1-c1ccc(Cl)cc1 | 0.63 K
COc1ccc(NC(=O)c2ccccc2NC(=O)COC(=O)C23CC4CC(CC(O)(C4)C2)C3)cc1 | -0.04 K
CCn1cc(C2CCN(C(=O)Cc3cnc4ccccc4c3)CC2)cn1 | 0.68 K
Cc1ccc(-c2nn(-c3ccccc3)cc2C(=O)Nc2cccc(S(=O)(=O)N3CCOCC3)c2)cc1 | 0.26 K
NC(=O)COC(=O)c1ccc(OCC(=O)Nc2cccc(C(F)(F)F)c2)cc1 | 0.23 K
NCCCC(N)C(=O)O (stereo not shown) | -0.08 K

SMILES | TSA(with NAD+) / Primary screening (TSA) / delta Tm (K)
Cc1ccc(N(C)S(=O)(=O)c2cccc(C(=O)Nc3ccc4c(c3)C(=O)N(C)C4=O)c2)cc1 | 0.89 K
COc1ccc(NC(=O)c2ccc(NC(=O)COC(=O)C34CC5CC(CC(Br)(C5)C3)C4)cc2)cc1 | 0.73 K
CC1CCCN(CCCNC(=O)CCc2cc3ccccc3[nH]c2=O)C1 (stereo not shown) | 0.11 K
O=C(CN1CCc2ccccc21)Nc1cnc2ccccc2c1 | -0.13 K
Cc1ccc(-c2nnc(SCC(=O)NC(=O)NC(C)C)n2N)cc1 | -0.04 K
O=C(Nc1ccc2c3c(cccc13)CC2)N1CCC(n2cncn2)CC1 | -0.08 K
C=CCOc1ccc(C(=O)C2=C(O)C(=O)N(CCN3CCOCC3)C2c2ccco2)cc1 (stereo not shown) | -0.01 K
CN(c1ccccc1)S(=O)(=O)c1cccc(NCC(=O)Nc2ccc(Br)cc2)c1 | -0.01 K
COc1ccc(N(C)S(=O)(=O)c2cccc(C(=O)Nc3ccc4ccccc4c3)c2)cc1 | 0.65 K
O=C(NO)c1cccc(C(F)(F)F)c1 | -0.19 K
O=C(CN1CCCCCCC1=O)NCCc1nc2ccccc2[nH]1 | -0.22 K
CC1(c2cccc(NC(=O)c3ccc4c(c3)CCC4)c2)NC(=O)NC1=O (stereo not shown) | -0.13 K
O=c1c2ccncc2ncn1CC(O)c1cccc(Cl)c1 (stereo not shown) | -0.03 K
NC(=O)NCc1ccc(C(=O)Nc2nc(-c3c[nH]c(C(N)=O)c3)cs2)cc1 | 0.11 K
Oc1cccc2c1Cc1c-2nc2ccc(Cl)cc2c1-c1ccccc1Cl | 0.52 K
CC1(C)NC(=O)N(CC(=O)Nc2sc3c(c2-c2nc4ccccc4[nH]2)CCCC3)C1=O | 0.37 K
Cc1nn(-c2ccc(F)cc2)c(C)c1CNCc1ccccc1 | -0.23 K
CN(c1ccccc1)S(=O)(=O)c1ccc(C(=O)NNC(=O)C23CC4CC(CC(C4)C2)C3)cc1 | 0.08 K
O=C(Cc1c[nH]c2ccccc12)N1CCc2[nH]c3ccccc3c2C1 | 0.37 K
